Reference: the supplement of paper PMC6555819

Columns and labels:
Assay in all cases: PBM binding z-score (relative to random genomic background probes); higher = stronger binding; sequences stand for … in GC…GCGATTGACAGCGTAGAATGAAGG
[1] = tested on: RARb homodimer (NR concentration 270 nM)
Summary of the method: (§1)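 Antibodies against each partner of ligand-free nuclear receptor dimers (one per run) detected binding on custom Agilent 4×180K protein-binding microarrays after 1 h incubation. The double-stranded probes had 34-nt variable regions carrying direct-repeat seeds, single-nucleotide variants, half-site ablations and random human genomic background sequences. Binding z-scores, from regression-normalized fluorescence, use the random background probes as reference.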

[2] = tested on: RARg:RXRa (NR concentration 270 nM, RXRa partner concentration 90 nM)
Summary of the method: as §1

[3] = tested on: RARg homodimer (NR concentration 270 nM)
Summary of the method: as §1

[4] = tested on: RXRa DBDmut IVT, anti-RXR (DBD mutation: RXRa K156A/R161A, NR concentration 90 nM)
Summary of the method: as §1

[5] = tested on: RXRa homodimer (NR concentration 180 nM)
Summary of the method: as §1

[6] = tested on: THRa:RXRa (NR concentration 90 nM, RXRa partner concentration 90 nM)
Summary of the method: as §1

[7] = tested on: THRa homodimer (NR concentration 90 nM)
Summary of the method: as §1

[8] = tested on: VDR homodimer (NR concentration 270 nM)
Summary of the method: as §1

Sequence | PBM binding z-score [1] | PBM binding z-score [2] | PBM binding z-score [3] | PBM binding z-score [4] | PBM binding z-score [5] | PBM binding z-score [6] | PBM binding z-score [7] | PBM binding z-score [8]
GGAACGAGGGCATTCGAGTTAATAGCATGGCGAT | 0.504 | 1.33 | 1.59 | 2.83 | 1.09 | 3.22 | -0.196 | 2.58
TCTTGTATATCAAAGGTTAAGAAAGCCGAAGCCT | 1.82 | 1.98 | 1.32 | 0.935 | 2.92 | 1.58 | 0.181 | 0.26
TCCTATAGGTAAACAGGTGAAAGTCCGTAAGTTA | 0.829 | 0.269 | 0.132 | 1.06 | 0.667 | 0.77 | 0.418 | 0.275
CGTCCAAGGTCAGAGAAGTCAGTGAATGCCGAGT | 3.51 | 4.3 | 5.16 | 2.35 | 3.37 | 3.32 | 1.53 | 1.64
CGACCTAGGTCAGAACAGGACAGTGAAGGATGAT | 2.62 | 3.3 | 4.04 | 0.773 | 2.21 | 3.83 | 0.505 | 0.303
TCATATAGGTAATTGCTAGGTGAAAGTCCGATCT | 0.402 | 0.393 | 0.128 | 1.47 | 0.589 | 1.44 | 0.689 | 0.282
CCTAGTTGGTCAGGAGGTCAAACACCGGATATGA | 4.15 | 5.37 | 4.68 | 1.15 | 5.72 | 3.5 | 1.99 | 3.16
CATCCAAGGTCAATGCTAGGTCAGTGAAAGCATT | 4.85 | 7.59 | 6.9 | 3.53 | 5.4 | 4.39 | 2.95 | 3.16
CCTTACGGGTCACGAGGCTATAGCACGACGAGCG | 3.24 | 5.45 | 5 | 0.992 | 6.22 | 3.16 | 0.466 | 0.849
CCGACTGGGGCAAAGGTTACCAAACTCAGTACGA | 2.24 | 3.53 | 1.67 | -0.134 | 3.74 | 1.98 | -0.144 | 0.318
CCGACTGGGGCAGAAAGGTTACCAGACCATCCGG | 2.18 | 1.75 | 1.28 | -0.651 | 1.71 | 0.99 | -0.742 | -0.568
AGTCAAAGTTCACTAGGTAACGTACGATTCAGCT | 4.12 | 4.87 | 5.61 | 4.41 | 3.85 | 2.2 | 0.165 | 4
AGTCAAAGCTCACTAGGTAACGTAAGATTCAGCT | -0.396 | -0.184 | -0.065 | -0.217 | 0.00455 | 0.131 | -0.137 | -0.474
AGCTCTAGGTAAGACTCAGTTCAGTGAAGAACGC | 0.218 | -0.161 | -0.269 | 0.149 | -0.208 | 0.465 | 0.312 | 1.14
CGAACTAGGTCATCGACAGGACAGTGAATAGTAA | 2.75 | 4.84 | 4.87 | 2.2 | 2.72 | 3.06 | 0.98 | 1.39
ATATGTATGTTATCGGGTCATTCAGTTTGCGCAT | 2.47 | 2.01 | 1.75 | 1.81 | 2.28 | 3.26 | 2.66 | 3.18
TCTTGTAGATCAACAGGAGGTTAAGACAGATCGA | 0.499 | 0.964 | 0.323 | 0.507 | 0.916 | 0.703 | -0.723 | -0.102
AGAAAGAGGTTAAGATCAGGGAAACAGAATACAT | 1.42 | 2.54 | 1.86 | 0.244 | 2.82 | 2.02 | 0.45 | 0.57
CGTCCAAGGTCAGAGAGGGCAGTGAATGCCGAGT | 4.41 | 4.86 | 5.33 | 3.24 | 3.8 | 3.96 | 1.86 | 3.51

Sequence | PBM binding z-score [1] | PBM binding z-score [2] | PBM binding z-score [3] | PBM binding z-score [4] | PBM binding z-score [5] | PBM binding z-score [6] | PBM binding z-score [7] | PBM binding z-score [8]
ACTAGCTGGTCAGCTGAGGTCACACACAATTCGG | 4.27 | 4.27 | 4.18 | 0.848 | 4.03 | 5.12 | 4.71 | 3.25
TTACCAAGGTGAGCTAAGGTCGTTGATCCAACTC | 1.72 | 1.56 | 1.15 | -0.158 | 1.65 | 4.71 | 2.41 | 1.29
ATCTCTCGGTAAAGTTCAGTGAAAGATCGATAGA | 2.62 | 2.19 | 2.56 | 1.17 | 1.06 | 0.717 | 0.426 | 2.27
TCTATTAGTTGATTAAGGCAACCGAAACAGCGGA | -0.49 | 0.163 | 0.201 | 1.35 | 0.349 | 0.746 | 0.601 | 0.261
CCTGACAGGTGAGAAGGTAACTCAGCCTCGATTA | 0.33 | 0.701 | 0.393 | -0.0911 | 0.509 | 0.346 | -0.0701 | -0.656
CCAACTAGGTCAAGGTCAAAGTCGGTTTGTGCCA | 5.31 | 6.08 | 6.54 | 3.17 | 5.72 | 4.33 | 4.25 | 4.39
GGAACGAGGGCATTCGAGTTGAAAGCATGGCGAT | 0.677 | 1.02 | 1.19 | 3.05 | 1.12 | 3.9 | -0.523 | 3.1
TAGCCTAAGTCATTCAGGGGCCAGTATAGAAAGC | 0.772 | 1.72 | 0.386 | -0.0569 | 0.191 | 0.835 | -0.418 | -0.452
CGGACTGGGGCAGAAAGGTTACCATACCATCCGG | 2.51 | 1.79 | 1.69 | -0.693 | 1.85 | 1.29 | -0.00516 | 0.148
GCTGCTAGGTCAACTGATGGTCAGCCAAAGCTCG | 3.68 | 5.01 | 5.1 | 1.7 | 2.89 | 2.86 | 0.852 | -0.263
ATCTCTAGGTAAGACTCAGTTCAGCGAAGAACGC | 0.706 | 0.274 | 0.294 | 0.439 | 0.4 | 0.927 | 0.802 | 1.48
CTCGAAAGGTCGGATGAGGTGAGTATACGGATAA | 2.69 | 3.2 | 3.26 | 0.982 | 2.94 | 5.16 | 1.3 | 0.327
GGAAAGAGGGCAAAGTTGATAGCATCTGTCGACG | 1.93 | 2.84 | 2.38 | 1.85 | 2.81 | 1.08 | 0.0442 | 1.18
CAAATTAGGTCAAGAGGTCAAAGTCCGCTTCCCG | 5.68 | 8.43 | 7.88 | 3.08 | 8.85 | 4.42 | 2.88 | 5.32
ATCGAGAGGTCGAAGGTGAGTATACCCACCCGAA | 1.46 | 3.28 | 2.62 | 1.02 | 4.3 | 1.82 | -0.366 | 0.783
TCTAGCAGGCCTGAGGGTCACTCAAGAGGTACGG | 2.52 | 2.29 | 1.53 | 0.198 | 2.59 | 1.75 | -0.278 | 0.36
CGAACTAGGTCAAGGACAGTGAGTCTCCGCACGC | 3 | 3.43 | 4.13 | 1.02 | 2.28 | 3.1 | 1.85 | 0.408
CCTACTGGGCCATTCAGATGTCATTGATCATATG | 0.108 | 0.278 | 0.389 | 0.148 | -0.34 | -0.291 | -0.95 | -0.52
CTACCAAGGTGAACAAGGCCGTTGATTACTATTC | 0.956 | 0.749 | 0.894 | 0.53 | 0.695 | 2.18 | 1.08 | 0.0898

Sequence | PBM binding z-score [1] | PBM binding z-score [2] | PBM binding z-score [3] | PBM binding z-score [4] | PBM binding z-score [5] | PBM binding z-score [6] | PBM binding z-score [7] | PBM binding z-score [8]
CGAACTAGGTAATTGACAGGACAGTGAATAGTAA | 0.027 | 0.00313 | 0.198 | 0.0767 | -0.137 | 0.166 | -0.0579 | -0.054
TAGCCTAGGTAATTGGGCCAGTATAGTACGCATC | -0.403 | -0.17 | -0.133 | -1.07 | -0.301 | -0.106 | -0.68 | -0.642
CAAACTAAGTCAAAGGTCAAAGTCGAGCCAACCA | 4.68 | 6.82 | 5.86 | 2.2 | 8.46 | 3.74 | 0.739 | 2.93
TCTTGTAGATAAACAGGAGGTTAAGAAAGATCGA | 0.563 | 0.413 | 0.451 | 0.64 | 0.929 | 0.693 | -0.428 | -0.0637
AGAATGAGGTTATACGTAGATCGGGGAAGAAAGT | 0.901 | 1.6 | 0.926 | 2.14 | 2.27 | 2.12 | 0.732 | 0.909
TAGCCTAGGTCATTGGGCCGGTATAGTACGCATC | 2.86 | 3.58 | 4.08 | 0.933 | 2.62 | 2.67 | 0.961 | 1.35
CCTACTGGGCCACGAAAGGTCATTGATTCAGTGA | 4.53 | 4.73 | 4.37 | 0.61 | 5.18 | 3.67 | 0.798 | 2.59
ATACTAAGGTGATCGTGAGGTCGTTGATACTAAC | 1.76 | 2.89 | 1.27 | 1.35 | 2.06 | 3.7 | 3.46 | 3.43
TCTTGTAGATGAAGCAGGTTAAGAAAGCCTGAGT | -0.21 | -0.0639 | -0.213 | 0.667 | 0.257 | -0.0515 | -0.455 | -0.176
GTACCAAGGTGAATAGGTCGTTGAAGAGTAGGCG | 2.13 | 2.81 | 1.45 | -0.183 | 1.9 | 1.91 | 0.593 | 0.198
CGTCAAAGTTCAACTAAGGTAACGGAAAGCACGC | 4.39 | 5.99 | 6.88 | 4.63 | 5.09 | 5.24 | 1.9 | 3.47
CAGCCGAGGTCAGGGCCAGTATAGGAGGAACGTT | 3.81 | 5.52 | 5.53 | 2.15 | 5.24 | 3.92 | 1.97 | 1.53
ATCTCCAGGTAAAAGTTCAGTGAATCCCGAGGAT | 2.54 | 2.14 | 2.33 | 0.595 | 1.94 | 1.57 | 0.432 | 1.84
AGAATGAGGTTATACCTAGATCAGGGAAGAAAGT | 0.483 | 1.75 | 1.14 | 1.51 | 2.12 | 2.05 | 0.418 | 0.345
TTACCAAGGTGAAACGTCGTTGATGCACGCCTTG | 0.238 | 0.69 | 0.555 | 0.0137 | 1.01 | 1.59 | 0.421 | -0.415
CCTTACGGGTCACTCCAGGTTATAGAATCGGAGT | 3.06 | 4.57 | 4.54 | 1.91 | 4.61 | 5.18 | 0.576 | 1.39
ATCTCTAGGTAATCAAGTTCAGTGAATGCCGAAC | 1.24 | 0.838 | 0.72 | 0.825 | 0.439 | 1.26 | 0.487 | 2.59
TCGAGTAGGTTAGTCGGCGCATTCAGCCAACATA | -0.408 | -0.412 | -0.662 | -0.0124 | -0.244 | -0.542 | -0.648 | -0.26
